# Test results reported in the supplement of paper PMC6555819.
# Assays:
# Test in all cases: PBM binding z-score (relative to random genomic background probes); higher = stronger binding; sequences stand for … in GC…GCGATTGACAGCGTAGAATGAAGG
# [1] = test system: RARb homodimer (NR concentration 270 nM)
# Method in brief: (§1)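 Custom Agilent 4×180K protein-binding microarrays carried double-stranded probes. Their 34-nt variable regions held direct-repeat seeds, single-nucleotide variants, half-site ablations and random human genomic background sequences. Arrays were incubated 1 h with ligand-free nuclear receptor dimers in PBS pH 7.4, 2% milk, 0.02% Triton X-100, 1 mM DTT, 0.2 mg/mL BSA and 0.4 mg/ml salmon testes DNA. Antibodies against each partner (one per run) detected binding, and scanned fluorescence was regression-normalized. Binding z-scores use random background probes as reference.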
# [2] = test system: RARg:RXRa (NR concentration 270 nM, RXRa partner concentration 90 nM)
# Method in brief: as §1
# [3] = test system: RARg homodimer (NR concentration 270 nM)
# Method in brief: as §1
# [4] = test system: RXRa DBDmut IVT, anti-RXR (DBD mutation: RXRa K156A/R161A, NR concentration 90 nM)
# Method in brief: as §1
# [5] = test system: RXRa homodimer (NR concentration 180 nM)
# Method in brief: as §1
# [6] = test system: THRa:RXRa (NR concentration 90 nM, RXRa partner concentration 90 nM)
# Method in brief: as §1
# [7] = test system: THRa homodimer (NR concentration 90 nM)
# Method in brief: as §1
# [8] = test system: VDR homodimer (NR concentration 270 nM)
# Method in brief: as §1
Sequence,PBM binding z-score [1],PBM binding z-score [2],PBM binding z-score [3],PBM binding z-score [4],PBM binding z-score [5],PBM binding z-score [6],PBM binding z-score [7],PBM binding z-score [8]
ACTCGGAGGACAAAGGTCAGAGGTACGCCAGTGA,4.58,5.98,5.03,0.647,5.39,3.49,0.633,1.68
ATACCAAGGTGATCGTGAGGTCGATGATACTAAC,1.82,2.16,1.22,0.391,1.36,3.09,1.95,1.21
CATACTAGGTCAAGAGGTCAAAGTCCGCTTCCCG,5.69,8.1,7.68,3.2,8.08,4.5,2.62,4.64
TCTGCTAGGTCAGTTAGTCAGCTAACGAGCTGCC,1.99,2.4,3.3,0.561,0.813,0.906,-0.364,-0.726
TCAGACAGGTCAAGGTAACTCAGGTACGCAGTCG,3.61,4.57,4.8,2.07,4.44,3.33,1.49,0.989
TCTTGTAGATCAATTGAGGTTAAGAAAGTGCGCT,0.953,0.568,0.0458,1.05,0.886,3.84,0.878,0.579
CCTCGGAGGACAGAAGGTCAGAGGTGTCCGCTTT,3.67,3.28,2.68,0.0335,1.71,2.19,-0.0182,0.148
